# Results filed as inconclusive are left out. Active and inactive are the calls of the source.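 Rule for the calls, unless noted: active = efflux inhibition above 0.42, the validation set average plus 4 SD; inconclusive = no clear call, values can overlap the other calls; inactive = the rest.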
# Legend:
# [1] = rapamycin-like changes in RPL19A-GFP expression – cell-based, S. cerevisiae, multiplex flow cytometry, primary screen (AID 1862; in the data active = percent of DMSO control GFP below about 86%;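 note: lower values mimic rapamycin by blocking the RPL19A rise seen in DMSO cells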); conditions: S. cerevisiae RPL19A-GFP strain, flow cytometry fluorescence, 3 h; at 10 µM; stronger effect = lower value
# [2] = TOR pathway GLN3 branch reporter MEP2-GFP changes – S. cerevisiae, multiplex flow cytometry, primary screen (AID 1867;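 active = GFP response, as percent of the DMSO control, above the screen-wide mean plus 3 SD, about 139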;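 note: median GFP channel fluorescence of barcode-gated MEP2-GFP cells measured by flow cytometry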); conditions: S. cerevisiae MEP2-GFP strain, 3 h, at 10 µM, stronger effect = higher value, 100% means same as DMSO wells
# [3] = TOR pathway RTG branch CIT2 reporter changes – S. cerevisiae, GFP fusion, multiplex flow cytometry, primary screen (AID 1870;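 active = percent response above a set limit, the screen-wide mean plus 3 SD, cut at about 130% in these data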;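 note: barcoded CIT2-GFP strain pooled with four other GFP strains with rapamycin as positive control; median GFP fluorescence per well over plate mean of DMSO wells so 100% = DMSO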); conditions: S. cerevisiae CIT2-GFP expression, 3 h, at 10 µM, stronger effect = higher value
# [4] = TOR pathway LAP4-GFP level changes – S. cerevisiae, multiplex flow cytometry, primary screen (AID 1873;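 active = GFP signal, as percent of the solvent control, above the screen mean plus 3 SD, about 149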); conditions: S. cerevisiae LAP4-GFP expression, 3 h, at 10 µM, stronger effect = higher value
# [5] = yeast AGP1-GFP level changes, GLN3 branch – cell-based, multiplex flow cytometry, S. cerevisiae, primary screen (AID 1887;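 active = GFP signal above the screen-wide mean plus 3 SD, that is over about 124.5% of the solvent control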;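 note: AGP1-GFP fusion strain of S. cerevisiae within a five-strain barcoded multiplex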); conditions: 3 h, at 10 µM, stronger effect = higher value
# [6] = reduced mouse 2C T cell binding to pMHC/ICAM-1 vesicles – MLPCN validation set, flow cytometry, LFA-1/ICAM-1 modulator project, pilot screen (AID 2523;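 active = response below a set limit, under 55% cells CD8-positive and vesicle-bound, and CD8 cells' 90th-percentile brightness under 279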;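 for vesicle binding response: mean PE anti-B7-1 fluorescence of CD8+ cells relative to row control; 100% = QL9-loaded vesicles with DMSO vehicle in the same plate row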); conditions: 2C mouse CD8+ T cells, at 7 µM, stronger effect = lower value; double positive events: measured here: CD8+/vesicle+ event percentage
# [7] = target: Integrin beta-1 (Homo sapiens) + Integrin alpha-4 (Homo sapiens) (UniProt P13612+P05556); assay: alpha4beta1 integrin LIBS antibody binding reduction – U937 cells, HUTS-21 mAb, flow cytometry, validation set, VLA-4 allosteric modulator project, pilot screen (AID 2674;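 active = inhibition above 50%, about 3 SD of the validation set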;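 note: antibody binding induced by the VLA-4 ligand LDV present at three times its Kd; 0% = LDV ligand with antibody and no compound and 100% = antibody without LDV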); conditions: HUTS-21 LIBS mAb binding, at 6.7 µM, stronger effect = higher value, binding induced by LDV ligand
# [8] = calorie-restriction mimetic ROS inhibitors, yeast – validation compound set, pilot screen (AID 2706;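 active = superoxide response below 65% of plate, a cut near 3 SD across the whole screen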;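 note: yeast exposed to compound for one week at 30 degrees C before staining; 100% = mean of all compound wells on the same plate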); conditions: S. cerevisiae aging, superoxide DHE fluorescence; at 10 µM; stronger effect = lower value
# [9] = target: Beta-adrenergic receptor kinase 1 (Homo sapiens) (UniProt P25098); assay: GRK2 binders displacing RNA aptamer, biochemical, validation, human GRK2, bead flow cytometry (AID 488806;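 active = aptamer binding inhibition above 30%, about 3 SD of noise from non-fluorescent compounds; inactive = inhibition at or below 30%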); conditions: bead-bound GRK2, FAM-aptamer displacement, at 10 µM, stronger effect = higher value
# [10] = target: Beta-2 adrenergic receptor (Homo sapiens) (UniProt P07550); assay: agonist-induced loss of surface beta2AR – cell-based, FAP fluorogen, flow cytometry, validation set, pilot screen (AID 504459;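 active = percent response above 42, roughly 3 SD of non-fluorescent test compounds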;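 note: agonist-driven loss of surface beta2AR via internalization measured by FAP dye flow cytometry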); conditions: Am2.2-beta2AR cells, at 10 µM, stronger effect = higher value
# [11] = target: AP-2 complex subunit beta (Homo sapiens) (UniProt P63010); assay: beta-arrestin/AP2 interaction blockers – biochemical, validation set, GST-AP2 beads, flow cytometry, pilot screen (AID 504541;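 active = inhibition above 54%, about 3 SD of non-fluorescent compounds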;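 note: AP2 carries R879A mutation and is captured from E. coli lysate; bead-bound FITC arrestin peptide fluorescence measuring arrestin peptide binding to AP2; 0% = DMSO wells and 100% = excess unlabeled arrestin peptide control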); conditions: FITC arrestin peptide, at 10 µM, stronger effect = higher value, AP2 beta2 appendage fragment, R879A mutant
# [12] = cytosolic pH regulators acting via V-ATPase – S. cerevisiae, pHLuorin, HTS validation (AID 504600; in the data active = response above about 15%;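 note: plate controls were DMSO for no effect and reference compound for full effect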); conditions: V-ATPase proton transport, at 10 µM, stronger effect = higher value
# [13] = tested on: anti-desmoglein-3 scFv antibody binding to human DSG3; assay: blockers of pathogenic pemphigus antibody–desmoglein-3 binding – biochemical, validation compound set, bead-based, flow cytometry, pilot screen (AID 588368;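 active = binding below the plate cutoff, the plate median minus 3 SD, with a reading above zero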;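 note: signal is the median channel fluorescence of bead-bound GFP antibody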); conditions: Protein G beads, DSG3-Fc, scFv-GFP binding, at 10 µM, stronger effect = lower value
# [14] = Nile Red efflux blockade in pump-expressing yeast – validation compound set, multiplex, phenotypic, pilot screen (AID 588506);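 note: Nile Red retained in cells so higher fluorescence means more efflux inhibition; 0 = negative control wells and 1 = enniatin B 25 µM full block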; conditions: S. cerevisiae pump-expressing triplex, Nile Red efflux flow cytometry; at 10 µM; stronger effect = higher value; the pumps come from Candida albicans
# [15] = target: ATP-binding cassette sub-family B member 6 (Homo sapiens) (UniProt Q9NP58); assay: blockers of ABCB6-driven porphyrin uptake – K562-ABCB6 cells, flow cytometry, validation set, pilot screen (AID 588550;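 active = inhibition above the screen-wide mean plus 3 SD, about 51%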;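 note: 0% = DMSO wells and 100% = benzethonium chloride 70 µM positive control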); conditions: K562-ABCB6 porphyrin accumulation, 1 h, at 10 µM, stronger effect = higher value
# [16] = AML differentiation inducers, ER-HoxA9 marrow cells – cell-based, GFP/MAC1 double positive, flow cytometry, validation set, primary screen (AID 588685;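 active = differentiation response of at least 50%, scaled between solvent and reference control, from cells with both markers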;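 note: compound exposure lasts four days before antibody staining and flow analysis; 0% = DMSO wells and 100% = 5 µM fulvestrant positive control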); conditions: stronger effect = higher value, normalized: vehicle 0, fulvestrant 100
# ATP-binding cassette sub-family B member 6 (Homo sapiens), sequence (Q9NP58 whole entry, looked up): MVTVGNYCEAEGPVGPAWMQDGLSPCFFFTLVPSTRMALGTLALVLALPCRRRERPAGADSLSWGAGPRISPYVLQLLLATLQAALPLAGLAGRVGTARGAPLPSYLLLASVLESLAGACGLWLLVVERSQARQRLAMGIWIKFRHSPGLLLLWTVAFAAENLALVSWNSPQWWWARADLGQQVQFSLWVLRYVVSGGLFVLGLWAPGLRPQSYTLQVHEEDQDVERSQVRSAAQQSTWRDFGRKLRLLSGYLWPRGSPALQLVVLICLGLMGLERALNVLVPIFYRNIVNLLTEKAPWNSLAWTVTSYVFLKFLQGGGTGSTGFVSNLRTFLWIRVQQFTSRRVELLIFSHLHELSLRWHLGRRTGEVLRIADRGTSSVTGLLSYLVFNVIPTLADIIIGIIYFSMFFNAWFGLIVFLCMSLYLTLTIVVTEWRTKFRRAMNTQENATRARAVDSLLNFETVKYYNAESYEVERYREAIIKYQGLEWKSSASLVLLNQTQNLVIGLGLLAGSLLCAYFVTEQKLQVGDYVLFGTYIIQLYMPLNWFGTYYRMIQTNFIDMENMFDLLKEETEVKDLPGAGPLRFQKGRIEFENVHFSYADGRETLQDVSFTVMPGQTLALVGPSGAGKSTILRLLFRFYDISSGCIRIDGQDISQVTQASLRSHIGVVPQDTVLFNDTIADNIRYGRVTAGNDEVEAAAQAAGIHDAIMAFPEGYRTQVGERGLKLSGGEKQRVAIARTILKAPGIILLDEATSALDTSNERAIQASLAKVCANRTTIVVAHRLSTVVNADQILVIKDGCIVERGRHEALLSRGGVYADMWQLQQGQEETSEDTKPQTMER
# Beta-2 adrenergic receptor (Homo sapiens), sequence (P07550 whole entry, looked up): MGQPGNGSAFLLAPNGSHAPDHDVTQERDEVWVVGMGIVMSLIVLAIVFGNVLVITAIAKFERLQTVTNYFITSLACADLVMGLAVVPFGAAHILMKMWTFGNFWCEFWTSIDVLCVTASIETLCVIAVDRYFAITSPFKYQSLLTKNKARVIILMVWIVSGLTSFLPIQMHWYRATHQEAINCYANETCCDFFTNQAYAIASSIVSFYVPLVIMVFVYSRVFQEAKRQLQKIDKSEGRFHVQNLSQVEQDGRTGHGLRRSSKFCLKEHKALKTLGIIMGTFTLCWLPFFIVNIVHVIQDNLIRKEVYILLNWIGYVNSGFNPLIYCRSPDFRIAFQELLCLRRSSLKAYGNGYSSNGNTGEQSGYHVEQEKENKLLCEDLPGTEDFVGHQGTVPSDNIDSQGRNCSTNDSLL
# AP-2 complex subunit beta (Homo sapiens), sequence (P63010 whole entry, looked up, the tested form may be a part, one chain of several): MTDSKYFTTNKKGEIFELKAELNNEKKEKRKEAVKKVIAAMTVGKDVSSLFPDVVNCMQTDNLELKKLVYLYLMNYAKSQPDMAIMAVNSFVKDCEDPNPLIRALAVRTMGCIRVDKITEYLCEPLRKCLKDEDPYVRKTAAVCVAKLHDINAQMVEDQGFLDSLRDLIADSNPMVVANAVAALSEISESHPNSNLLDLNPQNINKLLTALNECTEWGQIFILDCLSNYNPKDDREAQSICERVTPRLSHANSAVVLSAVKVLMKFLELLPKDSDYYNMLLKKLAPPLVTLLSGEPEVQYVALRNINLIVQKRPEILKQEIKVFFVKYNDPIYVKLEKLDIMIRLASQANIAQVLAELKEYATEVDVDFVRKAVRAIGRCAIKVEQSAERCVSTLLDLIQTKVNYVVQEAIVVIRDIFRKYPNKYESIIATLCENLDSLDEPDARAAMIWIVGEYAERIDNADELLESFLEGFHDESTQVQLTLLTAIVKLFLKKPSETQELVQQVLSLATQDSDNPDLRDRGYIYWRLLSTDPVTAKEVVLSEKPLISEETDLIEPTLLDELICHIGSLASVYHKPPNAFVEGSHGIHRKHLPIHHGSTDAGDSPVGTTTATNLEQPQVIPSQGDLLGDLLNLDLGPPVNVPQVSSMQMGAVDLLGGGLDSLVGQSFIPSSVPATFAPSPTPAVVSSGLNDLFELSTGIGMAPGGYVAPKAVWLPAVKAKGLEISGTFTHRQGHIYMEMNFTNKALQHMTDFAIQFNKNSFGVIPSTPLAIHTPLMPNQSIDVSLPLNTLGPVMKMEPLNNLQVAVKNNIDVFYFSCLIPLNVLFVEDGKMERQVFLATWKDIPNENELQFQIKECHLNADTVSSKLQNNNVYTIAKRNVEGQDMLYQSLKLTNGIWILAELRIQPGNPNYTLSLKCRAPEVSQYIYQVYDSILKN
# Beta-adrenergic receptor kinase 1 (Homo sapiens), sequence (P25098 whole entry, looked up): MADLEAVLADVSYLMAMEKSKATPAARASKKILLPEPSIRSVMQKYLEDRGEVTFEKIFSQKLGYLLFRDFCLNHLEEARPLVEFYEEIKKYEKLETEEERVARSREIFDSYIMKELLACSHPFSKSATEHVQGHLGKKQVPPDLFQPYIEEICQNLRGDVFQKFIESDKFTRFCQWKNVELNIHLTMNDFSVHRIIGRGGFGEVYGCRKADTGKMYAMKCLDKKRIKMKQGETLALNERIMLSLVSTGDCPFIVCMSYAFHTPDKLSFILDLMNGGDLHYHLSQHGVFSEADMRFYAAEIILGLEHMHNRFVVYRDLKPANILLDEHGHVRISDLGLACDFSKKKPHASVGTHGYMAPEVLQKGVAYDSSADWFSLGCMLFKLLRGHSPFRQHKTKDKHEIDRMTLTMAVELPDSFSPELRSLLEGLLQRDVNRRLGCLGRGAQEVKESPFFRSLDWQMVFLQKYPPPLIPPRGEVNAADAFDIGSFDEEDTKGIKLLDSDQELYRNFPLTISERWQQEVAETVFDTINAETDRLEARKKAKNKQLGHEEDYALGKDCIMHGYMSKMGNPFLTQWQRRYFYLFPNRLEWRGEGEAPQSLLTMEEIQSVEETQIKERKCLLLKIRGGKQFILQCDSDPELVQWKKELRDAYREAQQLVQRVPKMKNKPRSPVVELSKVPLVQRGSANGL
# Integrin beta-1 (Homo sapiens) + Integrin alpha-4 (Homo sapiens), sequence (P05556 whole entry, looked up): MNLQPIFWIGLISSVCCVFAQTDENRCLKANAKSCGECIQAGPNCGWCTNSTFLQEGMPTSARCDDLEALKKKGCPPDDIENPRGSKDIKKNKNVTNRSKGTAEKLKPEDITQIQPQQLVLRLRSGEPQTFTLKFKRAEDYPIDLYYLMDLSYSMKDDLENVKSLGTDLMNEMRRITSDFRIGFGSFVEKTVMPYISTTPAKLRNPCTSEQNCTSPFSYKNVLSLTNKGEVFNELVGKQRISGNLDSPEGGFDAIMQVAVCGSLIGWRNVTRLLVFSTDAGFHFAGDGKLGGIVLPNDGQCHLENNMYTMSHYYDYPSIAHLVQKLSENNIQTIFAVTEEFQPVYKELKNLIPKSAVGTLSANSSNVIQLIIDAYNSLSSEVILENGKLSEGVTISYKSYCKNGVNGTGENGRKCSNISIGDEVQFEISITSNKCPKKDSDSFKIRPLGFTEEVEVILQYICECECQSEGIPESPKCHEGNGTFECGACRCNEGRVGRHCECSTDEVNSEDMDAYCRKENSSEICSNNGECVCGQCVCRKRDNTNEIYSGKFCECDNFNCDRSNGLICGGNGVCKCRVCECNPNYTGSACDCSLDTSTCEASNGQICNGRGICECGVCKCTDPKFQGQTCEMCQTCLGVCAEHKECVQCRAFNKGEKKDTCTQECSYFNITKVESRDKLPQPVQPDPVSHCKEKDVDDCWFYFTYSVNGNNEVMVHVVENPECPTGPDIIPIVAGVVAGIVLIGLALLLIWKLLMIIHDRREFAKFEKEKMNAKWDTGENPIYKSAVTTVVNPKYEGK
# Integrin beta-1 (Homo sapiens) + Integrin alpha-4 (Homo sapiens), sequence (P13612 whole entry, looked up): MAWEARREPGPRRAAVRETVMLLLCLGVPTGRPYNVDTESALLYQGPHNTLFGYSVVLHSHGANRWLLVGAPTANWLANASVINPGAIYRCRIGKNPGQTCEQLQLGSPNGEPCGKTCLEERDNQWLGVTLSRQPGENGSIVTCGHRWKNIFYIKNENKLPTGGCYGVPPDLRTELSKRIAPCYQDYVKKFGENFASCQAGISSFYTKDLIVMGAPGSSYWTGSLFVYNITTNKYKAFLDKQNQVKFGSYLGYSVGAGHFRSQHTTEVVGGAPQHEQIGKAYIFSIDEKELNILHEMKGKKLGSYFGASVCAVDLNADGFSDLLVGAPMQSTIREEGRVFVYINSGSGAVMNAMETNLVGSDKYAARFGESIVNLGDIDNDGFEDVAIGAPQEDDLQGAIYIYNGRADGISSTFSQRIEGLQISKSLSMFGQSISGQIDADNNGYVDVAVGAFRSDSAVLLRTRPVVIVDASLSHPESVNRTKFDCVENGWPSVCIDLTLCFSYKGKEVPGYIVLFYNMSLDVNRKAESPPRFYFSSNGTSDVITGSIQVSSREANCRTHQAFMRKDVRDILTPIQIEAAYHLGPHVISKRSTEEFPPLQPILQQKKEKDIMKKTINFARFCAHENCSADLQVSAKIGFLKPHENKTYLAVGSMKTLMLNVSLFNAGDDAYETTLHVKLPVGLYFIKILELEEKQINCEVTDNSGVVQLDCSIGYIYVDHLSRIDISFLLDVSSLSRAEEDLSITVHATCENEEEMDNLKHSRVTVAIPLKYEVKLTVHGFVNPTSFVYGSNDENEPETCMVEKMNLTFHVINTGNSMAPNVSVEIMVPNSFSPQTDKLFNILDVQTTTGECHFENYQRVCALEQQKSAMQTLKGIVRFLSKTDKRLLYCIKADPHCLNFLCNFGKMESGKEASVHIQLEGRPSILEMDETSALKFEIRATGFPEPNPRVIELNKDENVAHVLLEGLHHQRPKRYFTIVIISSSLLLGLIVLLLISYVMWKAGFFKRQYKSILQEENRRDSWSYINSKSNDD
Structure (SMILES),percent of DMSO control GFP [1],GFP response vs DMSO [2],percent response of DMSO control [3],GFP response vs DMSO [4],"GFP response, % of DMSO [5]",double positive events [6] [%],vesicle binding response [6],inhibition [7],superoxide response (% of plate) [8],aptamer binding inhibition [9],response [10],inhibition [11],response [12],binding (% of control) [13],efflux inhibition (fraction of control) [14],inhibition [15],differentiation response [16]
Cc1cnc(N)c2c(=O)oc3ccccc3c12,99.8% (inactive),100% (inactive),105% (inactive),96.6% (inactive),95.3% (inactive),61.2,275% (inactive),-8.75% (inactive),98.8% (inactive),4% (inactive),-6.01% (inactive),-2.59% (inactive),-3.82% (inactive),97.1% (inactive),-0.01 (inactive),-2% (inactive),-6.6% (inactive)
COc1cc(CNc2nnnn2C)ccc1OCc1ccc(F)cc1Cl,102% (inactive),101% (inactive),98.2% (inactive),92.3% (inactive),97.2% (inactive),66.7,150% (inactive),3.98% (inactive),51.5% (active),-1% (inactive),15.7% (inactive),16.9% (inactive),0.17% (inactive),104% (inactive),0.68 (active),7% (inactive),-5.68% (inactive)
CCC(=O)Oc1ccc(C(=O)Nc2ccc([N+](=O)[O-])cc2)cc1,87.8% (inactive),148% (active),90% (inactive),82.5% (inactive),80.8% (inactive),61.8,195% (inactive),-0.33% (inactive),88.4% (inactive),5% (inactive),4.9% (inactive),15.9% (inactive),-4.69% (inactive),100% (inactive),-0.38 (inactive),14% (inactive),-6.55% (inactive)
CCc1cc2c(C)cc(=O)oc2cc1OC(=O)C1CCCN1C(=O)OC(C)(C)C (stereo not drawn),103% (inactive),95.2% (inactive),110% (inactive),82% (inactive),96.3% (inactive),57.4,247% (inactive),0.94% (inactive),92.9% (inactive),2% (inactive),19.6% (inactive),-11.6% (inactive),1.36% (inactive),103% (inactive),-0.03 (inactive),6% (inactive),-20% (inactive)
COc1ccc(NC(=O)C2OC3OC(C)(C)OC3C3OC(C)(C)OC23)cc1 (stereo not drawn),98.9% (inactive),98.6% (inactive),98.3% (inactive),106% (inactive),119% (inactive),63.5,203% (inactive),13.4% (inactive),103% (inactive),5% (inactive),-8.79% (inactive),-12.6% (inactive),1.13% (inactive),106% (inactive),-0.04 (inactive),5% (inactive),0.92% (inactive)
COc1cc2c(cc1OC)C1(CCCC1)CNC2c1cccc([N+](=O)[O-])c1 (stereo not drawn),99.3% (inactive),103% (inactive),95.8% (inactive),109% (inactive),92.8% (inactive),54.7,235% (inactive),-57.8% (inactive),99.7% (inactive),-2% (inactive),23.6% (inactive),-2.35% (inactive),35.2% (active),99.1% (inactive),0.05 (inactive),4% (inactive),-8.8% (inactive)
COc1ccccc1/C=C/C(=O)c1c2c(c(C)[nH]c1=O)CCCC2,97.8% (inactive),96.6% (inactive),96.4% (inactive),104% (inactive),114% (inactive),65.9,192% (inactive),17.6% (inactive),107% (inactive),8% (inactive),-4.6% (inactive),1.34% (inactive),17.4% (active),106% (inactive),-0.13 (inactive),4% (inactive),15.7% (inactive)
C[C@]12CC[C@@H]3c4ccc(O)cc4CC[C@H]3[C@@H]1CC[C@@H]2O,98.8% (inactive),105% (inactive),98.2% (inactive),132% (inactive),98.6% (inactive),63,186% (inactive),5.41% (inactive),97.8% (inactive),1% (inactive),-1.92% (inactive),21.6% (inactive),2.25% (inactive),103% (inactive),0.68 (active),4% (inactive),9.54% (inactive)
COc1ccc2cc([C@H](C)C(=O)O)ccc2c1,103% (inactive),93% (inactive),99.6% (inactive),77.7% (inactive),91.7% (inactive),70.5,222% (inactive),2.3% (inactive),91% (inactive),5% (inactive),15.2% (inactive),-13.8% (inactive),-6.97% (inactive),99.3% (inactive),0.08 (inactive),6% (inactive),-12% (inactive)
C#C[C@]1(O)CC[C@H]2[C@@H]3CCc4cc(O)ccc4[C@H]3CC[C@@]21C,94.4% (inactive),109% (inactive),110% (inactive),84.7% (inactive),100% (inactive),51.2,88.7% (inactive),7.43% (inactive),76.7% (inactive),-5% (inactive),-0.6% (inactive),1.36% (inactive),2.14% (inactive),106% (inactive),0.19 (inactive),9% (inactive),-3.28% (inactive)
CCN1CCN(C(=S)c2ccc(OC)cc2)CC1,101% (inactive),99.6% (inactive),109% (inactive),76% (inactive),92.6% (inactive),62.5,183% (inactive),-4.52% (inactive),106% (inactive),2% (inactive),11.6% (inactive),-10.4% (inactive),19.2% (active),101% (inactive),-0.21 (inactive),9% (inactive),-20% (inactive)
CC1(C)Cc2nc3sc4c(=O)n(CC(N)=O)cnc4c3cc2CO1,90.9% (inactive),134% (inactive),115% (inactive),73.2% (inactive),82.2% (inactive),67.5,159% (inactive),3.55% (inactive),102% (inactive),10% (inactive),-4.57% (inactive),12.8% (inactive),-2.49% (inactive),97% (inactive),0.41 (inactive),14% (inactive),-9.01% (inactive)
C=C1C2(C(=O)Nc3ccc(SC(F)F)cc3)CCC(C2)C1(C)C (stereo not drawn),103% (inactive),99.3% (inactive),105% (inactive),96% (inactive),100% (inactive),66.3,1190% (inactive),1.62% (inactive),82.1% (inactive),1% (inactive),-6.87% (inactive),-6.22% (inactive),1.62% (inactive),101% (inactive),-0.29 (inactive),7% (inactive),2.2% (inactive)
Cc1ccsc1/C=C/C1=NCCCN1C,106% (inactive),104% (inactive),112% (inactive),103% (inactive),118% (inactive),67.3,168% (inactive),-34.6% (inactive),104% (inactive),1% (inactive),3.43% (inactive),-5.94% (inactive),1.52% (inactive),104% (inactive),-0.135 (inactive),1% (inactive),-3.11% (inactive)
Cc1ccccc1C(=O)Nc1ccccc1C(=O)NCC(C)C,100% (inactive),107% (inactive),104% (inactive),118% (inactive),108% (inactive),63.7,208% (inactive),7.4% (inactive),118% (inactive),3% (inactive),-22.2% (inactive),35.6% (inactive),-2.23% (inactive),99.9% (inactive),0 (inactive),-1% (inactive),2.89% (inactive)
Cc1ccc(Nc2ncccc2C(=O)O)cc1C,90.6% (inactive),123% (inactive),103% (inactive),80.3% (inactive),94.7% (inactive),64.4,264% (inactive),8.4% (inactive),114% (inactive),2% (inactive),0.08% (inactive),-7.34% (inactive),-0.86% (inactive),105% (inactive),-0.31 (inactive),15% (inactive),6.55% (inactive)
C[C@]12CC[C@@H]3c4ccc(O)cc4CC[C@H]3[C@@H]1C[C@@H](O)[C@@H]2O[C@@H]1O[C@H](C(=O)O)[C@@H](O)[C@H](O)[C@H]1O,90.6% (inactive),113% (inactive),108% (inactive),77% (inactive),104% (inactive),61.7,249% (inactive),-10% (inactive),109% (inactive),4% (inactive),-7.17% (inactive),-6.28% (inactive),-6.58% (inactive),105% (inactive),0.12 (inactive),8% (inactive),-4.91% (inactive)
CCCC(CCC)C(=O)OC1C[C@H]2CC[C@@H](C1)[N+]2(C)C (stereo partly drawn),95.2% (inactive),132% (inactive),93.9% (inactive),80.9% (inactive),94.9% (inactive),59.5,155% (inactive),14.2% (inactive),108% (inactive),7% (inactive),-2.34% (inactive),-1.17% (inactive),0.47% (inactive),101% (inactive),0.27 (inactive),9% (inactive),3.28% (inactive)
O=C(O)[C@H](Cc1ccccc1)NC(=O)N1CCC(Cc2ccccc2)CC1,104% (inactive),102% (inactive),96% (inactive),100% (inactive),99.9% (inactive),67,122% (inactive),-0.31% (inactive),108% (inactive),-6% (inactive),9.92% (inactive),4.86% (inactive),0.86% (inactive),99.5% (inactive),-0.18 (inactive),6% (inactive),-5.68% (inactive)

# Source: PubChem BioAssay
